According to PubChem BioAssay (NCATS):
Inconclusive results are not listed. Where a call stands in place of a potency, no number is given. The source made the active and inactive calls. The call rests on the fitted dose curve; in most records, active means well fitted cell-killing curve with a large enough effect; inconclusive means small, poorly fitted or top-dose-only effect; inactive means flat fitted curve, though single readings scatter.

experiment: qHTS assay to identify small molecule inhibitors of chordoma cells - UCH-2 (AID 1259356); settings: UCH-2 chordoma viability, CellTiter-Glo ATP luminescence, 48 h; series mostly up to 46.1 µM
Potency means the concentration at half of the fitted maximal effect.

Structure (SMILES)	Potency
CC(O)[C@@H]1NC(=O)[C@H](Cc2ccccc2)NC(=O)[C@H](C(C)O)NC(=O)[C@H](CCCCN)NC(=O)[C@H](Cc2c[nH]c3ccccc23)NC(=O)[C@H](Cc2ccccc2)NC(=O)[C@H](Cc2ccccc2)NC(=O)[C@H](CC(N)=O)NC(=O)[C@H](CCCCN)NC(=O)[C@@H](NC(=O)CNC(=O)[C@H](C)N)CSSC[C@@H](C(=O)O)NC(=O)[C@H](CO)NC1=O (some centres not stated)	inactive
O=C(O)Cc1cc(I)c(Oc2ccc(O)c(I)c2)c(I)c1	inactive
C[C@H](CCC(=O)O)[C@H]1CC[C@H]2[C@@H]3CC[C@@H]4C[C@H](O)CC[C@]4(C)[C@H]3C[C@H](O)[C@]12C	inactive
COc1ccc(C(=O)c2ccc(C)cc2)c(O)c1	inactive
CC(=O)O[C@@H]1CC2CCC1(C)C2(C)C (some centres not stated)	inactive
COc1ccc(C[C@H](C)NC[C@@H](O)c2ccc(O)c(NC=O)c2)cc1	inactive
O=C(O)CC/C=C\CC[C@@H]1[C@@H](N2CCCCC2)[C@@H](O)C[C@@H]1OCc1ccc(-c2ccccc2)cc1	inactive
CC(=O)Oc1cccc(C(=O)O)c1OC(C)=O	inactive
CN[C@@H]1[C@@H](O)[C@@H](O[C@@H]2[C@@H](O)[C@H](OC3OC(CN)=CCC3N)[C@@H](N)C[C@H]2N)OC[C@]1(C)O (some centres not stated)	inactive
NC(=O)OC[C@@H]1[C@H](NC(=O)/C(=N\OCC(=O)O)c2csc(N)n2)C(=O)N1S(=O)(=O)O	inactive
CN(Cc1ccccc1)Cc1ccccc1	inactive
CCOC(=O)c1c[nH]c2cc(OCC(C)C)c(OCC(C)C)cc2c1=O	inactive
C=Cc1c(C)c2cc3nc(cc4[nH]c(cc5nc(cc1[nH]2)C(C)=C5CCC(=O)OC)c(CCC(=O)O)c4C)[C@@]1(C)C3=CC=C(C(=O)OC)[C@H]1C(=O)OC	inactive
COc1cc(S(C)=O)ccc1-c1nc2ncccc2[nH]1 (configuration not stated)	inactive
CN[C@@H]1[C@@H](O)[C@@H](O[C@@H]2[C@@H](O)[C@H](O[C@H]3O[C@H](CN)[C@@H](O)[C@H](O)[C@H]3O)[C@@H](N)C[C@H]2NC(=O)C(O)CN)OC[C@]1(C)O (some centres not stated)	inactive
OC[C@H]1O[C@@H]2O[C@H]3[C@H](O)[C@@H](O)[C@@H](O[C@H]4[C@H](O)[C@@H](O)[C@@H](O[C@H]5[C@H](O)[C@@H](O)[C@@H](O[C@H]6[C@H](O)[C@@H](O)[C@@H](O[C@H]7[C@H](O)[C@@H](O)[C@@H](O[C@H]1[C@H](O)[C@H]2O)O[C@@H]7CO)O[C@@H]6CO)O[C@@H]5CO)O[C@@H]4CO)O[C@@H]3CO	inactive
CCN(CC)CCOc1ccccc1OC	inactive
CCCCCCCCCCCCOCCCN	inactive
CC1=CC(=C(c2ccc(N)cc2)c2ccc(N)cc2)C=CC1=N	14.6 µM (active)

Structure (SMILES)	Potency
NC(=O)[C@@H]1C[C@]2(NC(=O)NC2=O)c2cc(F)ccc2O1	inactive
C[C@H](N)C(=O)N[C@@H](C)P(=O)(O)O	inactive
Cc1cc(-c2ccc(N=Nc3c(S(=O)(=O)O)cc4cc(S(=O)(=O)O)cc(N)c4c3O)c(C)c2)ccc1N=Nc1c(S(=O)(=O)O)cc2cc(S(=O)(=O)O)cc(N)c2c1O	8.2 µM (active)
O=C(O)/C=C/C(=O)Nc1ccc(S(=O)(=O)Nc2nccs2)cc1	inactive
CC(O)[C@H]1CC[C@H]2[C@@H]3CC[C@@H]4C[C@@H](O)CC[C@]4(C)[C@H]3CC[C@]12C (some centres not stated)	inactive
CO[C@H]1C[C@H](O[C@@H]2/C(C)=C/C[C@@H]3C[C@@H](C[C@]4(CC[C@H](C)[C@@H](C5CCCCC5)O4)O3)OC(=O)[C@@H]3C=C(C)/C(=N/O)[C@H]4OC/C(=C\C=C\[C@@H]2C)[C@]43O)O[C@@H](C)[C@@H]1O	inactive
CO[C@@H]1[C@H](OC(=O)/C=C/C=C/C=C/C=C/C(=O)O)CC[C@]2(CO2)[C@H]1[C@@]1(C)O[C@@H]1CC=C(C)C	inactive
O=C1CCC(=O)N1CO	inactive
CN(C)C(=O)CCSC(SCCC(=O)O)c1cccc(/C=C/c2ccc3ccc(Cl)cc3n2)c1 (configuration not stated)	inactive
Cc1c(N)nc([C@H](CC(N)=O)NC[C@H](N)C(N)=O)nc1C(=O)N[C@H](C(=O)N[C@H](C)[C@@H](O)[C@H](C)C(=O)N[C@H](C(=O)NCCc1nc(-c2nc(C(=O)NCCCCN=C(N)N)cs2)cs1)[C@@H](C)O)[C@@H](O[C@@H]1O[C@@H](CO)[C@@H](O)[C@H](O)[C@@H]1O[C@H]1O[C@H](CO)[C@@H](O)[C@H](OC(N)=O)[C@@H]1O)c1cnc[nH]1	inactive
Cc1cccc(C)c1Nc1ncccc1C(=O)O	inactive
N=C(N)c1ccc(/C=C/c2ccc(C(=N)N)cc2O)cc1	inactive
O=P(O)(O)O	inactive
O=C(O)CCCC/C=C(\c1ccccc1)c1cccnc1	inactive
N[C@H](CC(=O)O)C(=O)O	inactive
CNC(C)CCC=C(C)C (configuration not stated)	inactive
CCCCC[C@H](O)/C=C/[C@H]1[C@H](O)CC(=O)[C@@H]1CCCCCCC(=O)O	inactive
CO/N=C(\C(=O)N[C@@H]1C(=O)N2C(C(=O)O)=CCS[C@H]12)c1csc(N)n1	inactive
